Among the data in ChEMBL document CHEMBL3988442, “University of Dundee, Small-Polar-MMV Screening Library” (2021) are Percent Effect values, retold here.

The target of the assay is AMP-activated protein kinase, AMPK (Homo sapiens) (UniProt P54646+O43741+P54619+Q9UGJ0+Q9Y478+Q13131+Q9UGI9). The assay is described as follows: AMP-dependent Kinase enzyme assay. An in vitro enzyme assay that detects ADP turnover that is directly proportional to AMPK activity. This uses naive AMPK that is activated during the assay with MK-8722. Type of assay: functional. The arrangement: scale not given: direction of the effect not stated beside the values. Particulars: 30 µM.

Consider `Cc1ccc(Cl)c(C)c1NC(=O)N1CCCN(Cc2ccccn2)CC1`, for which the Percent Effect was found to be 2.6%. The figure for `O=C(CCn1cccn1)N1CCC(c2nnc(-c3ccsc3)o2)CC1` is 4.17%; for `COc1ccc(-c2cc3nc(CCNC(=O)C4CC4)nn3cn2)cc1` it is -2.76%; for `COc1ccc(N2CCC(NC(=O)c3sccc3C)CC2)cc1` it is -1.46%. In the case of `Cc1nc(C)c(CN2CCOC(Cc3ccccc3Cl)C2)nc1C` (stereo unspecified), the Percent Effect is 0.455%. The figure for `Cc1ccc(-n2ncc3c2CCCC3N)cc1C` (stereo unspecified) is 16.9%. As to `Cn1nccc1CN1CCOC(c2ccc(-c3cncnc3)cn2)C1` (stereo unspecified), the Percent Effect was found to be 9.64%. The figure for `CN(C)c1nc2c(c(=O)[nH]1)CCN(C(=O)C1CCCO1)C2` (stereo unspecified) is 2.77%; for `CC(C)(CN1CCC2(CCNCC2)CC1)N1CCOCC1` it is 0.354%. On to `Cn1c(N)nnc1SCc1c(F)cccc1Br`, for which the Percent Effect came to 4.93%.

As for `Cc1ncn(CCNC(=O)Nc2ccccc2)c(=O)c1C`, the Percent Effect is -8.41%. The figure for `COCCN(CC(F)F)c1cc(C(F)(F)F)nc2ncnn12` is 3.49%; for `Cc1cc(NCCc2c(C)n[nH]c2C)nc(-c2cccnc2)n1` it is -4.66%; for `Cc1cc(C(=O)N2CC[C@](C)(O)[C@H](C)C2)c(C)n1C` it is -6.41%. On to `CNS(=O)(=O)CC(=O)N1CCC(c2cc3ccccc3[nH]2)CC1`, for which the Percent Effect came to 16.4%. Under `Cc1cc(CNS(C)(=O)=O)ccc1N(C)C` stands 1.62%; under `CNc1nc(C)c(C(=O)N2C[C@@H](C(=O)O)[C@H](C3CC3)C2)s1`, 3.27%. On to `CN1CC(C(=O)NCCc2ccc3c(c2)OCO3)CC1=O` (stereo unspecified), for which the Percent Effect worked out at 3.69%. For `Cc1ccc(S(=O)(=O)N(CC2CCOC2)C2CC2)cc1N(C)C` (stereo unspecified), the Percent Effect was -15%. With `NCc1cccc(NC(=O)CCN2CCOCC2)c1`, the Percent Effect was -8.1%.

For `CC(O)CN(C)S(=O)(=O)c1ccc(C#N)cc1F` (stereo unspecified), the Percent Effect turned out to be 1.31%. Under `CC1CN(C)CCN1C(=O)c1cccn1Cc1cccs1` (stereo unspecified) stands 3.93%; under `Cc1ccc(CNc2cc3c(cc2Cl)NC(=O)CO3)cc1C`, -0.667%. As for `FC(F)(F)c1cccc(OC2CCN(Cc3ncc[nH]3)CC2)c1`, the Percent Effect is 7.66%. For `O=C(NCC1CCS(=O)(=O)C1)N(Cc1ccncc1)C1CC1` (stereo unspecified), the Percent Effect is -5.47%. Consider `CCn1cnnc1CNC(=O)N1CCOC(c2ccc(Cl)cc2)C1` (stereo unspecified), for which the Percent Effect was -4.37%.
